# HIF-2a block – HIF-2a reporter inhibitors, primary screen, luminescence, 786-0 RCC cells. 786-0 RCC cells HIF-2a reporter, luciferase luminescence, overnight. inhibition, % at 18.8 µM. hit rate 0.72% among 360,000;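 active = inhibition of the luminescence signal of 40% or more relative to plate controls, in a single-dose primary screen at 18.75 µM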
# TWEAK-Fn14 inh – inhibitors of TWEAK-Fn14 signaling, primary screen, luciferase reporter cells, uHTS; TWEAK-stimulated Fn14 reporter cells, luciferase luminescence, 8 h; inhibition, % at 10 µM; hit rate 2% among 360,000; AID 1159606, 2016; in the data active = inhibition above about 50%
# KKLEB cytotox – cytotoxicity in KKLEB CF airway cells, primary screen, cytotoxicity control for CF NF-kB inhibitor project, cell-based, uHTS, fluorescence assay plates; AID 602141, 2011; hit rate 0.36% among 360,000; activity change (cytotoxicity), % at 5 µM; KKLEB CF airway cells viability, ATPlite luminescence, overnight; stronger effect = lower value; cells stimulated with P. aeruginosa culture filtrate;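 active = corrected activity change at or below -50% at 5 µM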
# CF NFkB block – inhibitors of PAF-induced NF-kB signaling, primary screen, cell-based, GFP fluorescence, uHTS | KKLEB NF-kB-GFP reporter, GFP fluorescence overnight | inhibition, % at 5 µM | hit rate 0.86% among 360,000;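 active = at least 50% inhibition at 5 µM, scaled per plate between neutral and stimulator controls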;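 note: PAF is a Pseudomonas aeruginosa culture filtrate used as stimulus; plate controls were PAF-stimulated DMSO wells for no effect and unstimulated DMSO wells for full effect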
# Peg3 prom inh – Peg3 promoter-driven luciferase inhibitors, primary screen, cell-based, HeLa, luciferase luminescence; AID 588405, 2011; hit rate 1.7% among 360,000; inhibition, % at 20 µM; HeLa PEG-Prom luciferase reporter, overnight;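 active = inhibition of at least 50% at 20 µM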
# TROY signal inh – inhibitors of TROY-driven NF-kB signaling, primary screen, Q293 LMP1-TROYcd cells, NF-kB luciferase, uHTS; Q293 LMP1-TROYcd NF-kB luciferase reporter, 4 h; inhibition, % at 10 µM; hit rate 0.98% among 360,000; AID 1347056, 2019;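 active = compounds whose plate-normalised and pattern-corrected inhibition of the luciferase reporter signal at the single screening dose is 50% or more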
# Mdm2 MdmX conf – retested Mdm2-MdmX interaction blockers, confirmation, cell-based, luminescence, single concentration, set 2; shares compounds with HIF-2a block; SaOS-2 split-luciferase Mdm2/MdmX complementation; inhibition, % at 8 µM; hit rate 99% among 740;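 active = mean inhibition of the luminescence signal across two replicates at or above 26 percent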
# HIF-2a inh conf – HIF-2a reporter inhibitor retest, confirmation, luminescence, 786-0 RCC cells; shares compounds with HIF-2a block; inhibition, % at 18.8 µM; hit rate 56% among 1,800; HIF-2a luciferase reporter luminescence, overnight;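 active = mean inhibition across four replicates of at least 40 percent at the single tested concentration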
# HIF-1a counter – HIF-1a luciferase reporter signal reduction – MiaPaCa-2 cells, single concentration, counter-screen for HIF-2a inhibitor project, confirmation | shares compounds with HIF-2a block | MiaPaCa-2 HIF-1a luciferase reporter, desferoxamine, overnight | inhibition, % at 18.8 µM | hit rate 72% among 1,800;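 active = mean inhibition of the reporter signal across four replicates at the single tested dose of 50% or more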
# Starred values were filed as active, the others as inactive; . = no result shown. An excerpt weighted towards active compounds, which were near 4% of everything screened.
SMILES,HIF-2a block,TWEAK-Fn14 inh,KKLEB cytotox,CF NFkB block,Peg3 prom inh,TROY signal inh,HIF-2a inh conf,HIF-1a counter,others
CC(C)(C)c1ccc(/C=C/C(=O)NCCCN2CCOCC2)cc1,47.6*,31.8,-7.6,-7.6,-3.7,29.2,25.6,29.5,
CC1(C)Cc2c(c(N3CCOCC3)nc3sc4c(NCCN)ncnc4c23)CO1,45.2*,-38.6,-4.5,-11.3,99.5*,14.5,2.4,44.2,
COC(=O)c1cn(C(=O)OC)c2ccccc12,13.8,2.6,1.1,-17.7,-1.3,-1.8,.,.,
Cc1cc(NCC2CCCCC2)nc2ccccc12,-126.4,-4.2,-0.2,11.6,-78.1,-58.0,.,.,
O=C(Nc1ccccc1)c1cc(C2COCCN2C(=O)c2ccccn2)on1 (configuration not stated),-3.1,18.6,-4.0,-13.0,-4.3,-1.3,.,.,
Cn1c(SCc2c(Cl)cccc2Cl)nnc1-c1cccs1,-129.6,-16.4,-11.8,4.9,-53.1,-10.4,.,.,
N#CC1=C(c2ccccc2)/C(=C/c2ccccc2)OC1=O,89.5*,83.1*,-6.7,41.6,104.3*,-5.8,4.5,106.1*,
C#CC(=O)N(c1ccc(OC)cc1OC)C(C(=O)NC1CCCC1)c1cccs1 (configuration not stated),95.7*,37.2,-92.9*,94.1*,100.5*,5.0,99.3*,105.8*,Mdm2 MdmX conf=102.0*
CCN1CCN(Cc2ccc(NC(=O)c3ccc(C)c(NC(=O)c4ccnnc4)c3)cc2C(F)(F)F)CC1,20.8,-21.3,-18.8,45.9,6.2,-5.0,.,.,
COC(=O)C12OCC34C(CC5C(C)=C(O)C(=O)CC5(C)C3C(O)C1O)OC(=O)C(OC(=O)C=C(C)C)C24 (configuration not stated),67.8*,94.9*,-42.9,93.5*,100.0*,85.5*,59.9*,105.4*,
CC(C)CC(N)c1csc(NC(=O)c2cc(C(C)(C)C)nn2Cc2ccccc2)n1 (configuration not stated),92.0*,-74.5,-21.2,0.8,111.5*,-5.8,7.9,106.6*,
NC(=O)c1ccc(Cl)c2ccccc12,58.2*,7.8,-8.3,14.4,-16.6,-42.4,4.3,27.9,
Cc1ccc(C(C)C)c(OCC(=O)Nc2ccc3c(c2)nc(CCN2CCCCC2)n3C)c1,22.8,-26.7,-15.6,19.6,104.6*,-25.6,.,.,Mdm2 MdmX conf=100.7*
Cc1ccc(NC(=O)c2ncn(CCCNCCCN3CCCC3=O)n2)cc1C,4.1,3.4,1.9,-8.9,-4.0,-15.3,.,.,
O=C(NCCOc1ccc(F)cc1)C1CCN(S(=O)(=O)c2ccccc2)CC1,4.0,-9.8,1.9,16.0,17.3,11.3,.,.,
COc1ccc(-c2nc(-c3ccc(Br)o3)no2)cc1,-209.0,34.5,-4.8,-37.2,-221.6,-27.5,.,.,
Cc1cc(=O)[nH]c(N=N/C(=N/Nc2ccccc2C)c2ccccc2)n1,-28.4,-34.7,2.2,-0.1,22.2,-36.8,.,.,Mdm2 MdmX conf=84.0*
Cc1ccc(C(=O)N/N=C\c2ccc([N+](=O)[O-])s2)cn1,63.4*,20.3,-7.2,8.5,26.7,-5.0,56.2*,55.9*,
O=C(Nc1nc(-c2ccc(-c3ccccc3)cc2)cs1)c1cc([N+](=O)[O-])ccc1N1CCOCC1,62.0*,16.8,-5.6,-4.8,0.1,5.3,-78.1,-7.2,

# Compound activity (PubChem BioAssay)
